# In PubChem BioAssay AID893 (National Center for Advancing Translational Sciences (NCATS), 2007):
# Where “and” joins values, the source holds several entries; their conditions need not be identical. Equal entries are not always repeated. About 5,700 (7.6%) of roughly 75,000 compounds were called active. Entries that show only a call come without a potency. About 7% were inconclusive and are not listed. This is one part of a sample in which actives are shown more often than they occur. A number with no mark means an inactive call. The call rests on the fitted dose curve; in most records, active means well fitted inhibition curve with a large enough effect; inconclusive means small, poorly fitted or top-dose-only effect; inactive means no such curve, though single readings can be large or run the other way.
# Target: 3-hydroxyacyl-CoA dehydrogenase type-2 (Homo sapiens) (UniProt Q99714)
# Experiment: qHTS Assay for Inhibitors of HSD17B4, hydroxysteroid (17-beta) dehydrogenase 4;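 further: the protocol describes HADH2 (HSD17B10) and not the HSD17B4 of the title; nearly all actives have a fitted effect of over 70% in size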
# Details: recombinant HSD17B10, NADH fluorescence kinetic; series mostly up to 57.1 µM
# Method in brief: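 His-tagged E. coli-expressed HADH2 at 20 nM in 100 mM Tris-HCl pH 9.0 with 0.01 % Tween-20, preincubated 15 min with compound at room temperature. Reaction with 1 mM NAD+ and 90 uM beta-hydroxybutyryl coenzyme A; NADH fluorescence (360/450 nm) read kinetically over 4 min, last minus first point.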
# Potency means the concentration at half of the fitted maximal effect.
SMILES,Potency,"activity change, negative = inhibition"
CC1(C)CC(=O)C(C=NCc2cccnc2)=C(O)C1,inactive,–
CCN(CC)C(=O)CSc1nnc(-c2cccc(OC)c2)o1,inactive,–
CC1(C)OC2CC(=O)OC[C@@]23C1CC(=O)[C@]1(C)C3CC[C@@]2(C)C(c3ccoc3)OC(=O)C3O[C@@]321 (stereo partly specified),inactive,–
O=C(Cl)c1ccccc1[N+](=O)[O-],inactive,–
O=c1ccc2cc(S(=O)(=O)N3CCN(c4ccccc4)CC3)ccc2o1,inactive,–
CCOC(=O)CCCNC(=O)CN1C(=O)NC(CCc2ccccc2)C1=O (stereo unspecified),inactive,–
COc1ccc(OCCCC(=O)Nc2nnc(C3CCCO3)s2)cc1 (stereo unspecified),inactive,–
Cc1c(NC(=O)C(C)OC(=O)c2cc3c4ccccc4n(C)c3s2)c(=O)n(-c2ccccc2)n1C (stereo unspecified),3.98 µM (active),–
CC(NC(=O)CN1CCN(Cc2ccc(Cl)cc2)C1=O)c1ccc2c(c1)OCCO2 (stereo unspecified),inactive,–
O=C(CS(=O)(=O)c1cn(Cc2cccc(F)c2)c2ccccc12)N1CCCCC1,inactive,–
CCOC(=O)c1c(CN2CCOCC2)n(-c2ccccc2)c2ccc(O)cc12,inactive,–
COc1ccc(F)cc1S(=O)(=O)Nc1ccc2c(c1)OCO2,inactive,–
COc1ccc(N(CC(=O)NC(C)(C)C)C(=O)c2ccco2)cc1,inactive,–
COc1ccc2[nH]c(=O)c(CN(CC3CCCO3)C(=O)Nc3ccccc3)cc2c1 (stereo unspecified),25.1 µM (active),–
O=C(NCc1ccc2c(c1)OCO2)C1CCCN(S(=O)(=O)c2cccs2)C1 (stereo unspecified),inactive,–
CCC(C(=O)NC1CCCC1)N(C(=O)c1snc(C(N)=O)c1N)c1ccc2c(c1)OCCO2 (stereo unspecified),inactive,–
Cc1ccc2cc3cc(C(=O)N4CCCCCC4)oc3nc2c1,25.1 µM (active),–
COC(=O)C1=C(C)N(Cc2ccccc2)C2=C3C(=O)N(c4ccccc4)C(=O)C3[C@@](O)(C(=O)OC)C(=O)N2C1c1ccccc1 (stereo partly specified),–,6.04% [at 11.4 µM] and 0.0692% [at 11.4 µM]
CC(=O)N(CN1C(=O)C2CC=CCC2C1=O)c1cccc(Cl)c1 (stereo unspecified),inactive,–
O=C(C1CCCO1)N(Cc1ccccc1)c1ccccc1 (stereo unspecified),inactive,–
O=C(CCS(=O)(=O)Cc1ccccc1F)NCCCN1CCCCC1,inactive,–
CCC1=C/C(=C\c2ccc3c(c2)OCO3)C(=O)S1,25.1 µM (active),–
CC(C)Cn1c(CCC(=O)O)ccc1-c1cccs1,31.6 µM (active),–
O=C(NCc1ccccn1)c1ccc2nc(-c3ccco3)c(-c3ccco3)nc2c1,12.6 µM (active),–
CC(C)(C)C(=O)CCN1C(=O)C2(OCCO2)c2ccccc21,inactive,–
CCOc1ccc(C(=O)Nc2cc(OC)ccc2OC)cc1,inactive,–

SMILES,Potency,"activity change, negative = inhibition"
CCCC(=O)Nc1cc(OCC)c(NC(=O)NC2CCCCC2)cc1OCC,inactive,–
CSC1=NCCN1C(=O)c1ccc(S(=O)(=O)N2CCOCC2)cc1,inactive,–
CC(C)c1nc2oc3c(N4CCN(C)CC4)ncnc3c2c2c1CCC2,inactive,–
COc1ccc(COC(=O)N/N=C2/C[C@@H](O)[C@@H](O)[C@@H]3[C@@H]4C(=O)N([C@@H](C)c5ccccc5)C(=O)[C@H]4CC[C@@H]23)cc1,–,-1.08% [at 11.4 µM]
Cc1cc(C(F)(F)F)nn1CC(=O)N1CCCC1,inactive,–
Cc1nc2cnc(Nc3ccccc3)nc2n(C[C@H]2CCCO2)c1=O,inactive,–
Fc1ccc2nc(N3CCCCC3)sc2c1,inactive,–
O=C(c1ccco1)N1CCN=C1SCc1cccc(Cl)c1,inactive,–
O=C(NCc1ccccc1)[C@H]1C[C@@H]1[C@H](NP(=O)(c1ccccc1)c1ccccc1)c1ccccc1,inactive,–
COC(=O)c1c(NC(=O)CSc2nncs2)sc2c1CCCCC2,inactive,–
CCC1=C(OC(=O)N(CC)CC)N2C(=O)OC(=NCCc3c[nH]c4ccccc34)[C@]2(C)[C@H]2C1=CC[C@H]1C(=O)N(CC)C(=O)[C@H]12,inactive,–
Cc1nc2cnc(N3CCNCC3)nc2n(CCc2ccccc2)c1=O,25.1 µM (active),–
CC(C)c1ccc(NS(=O)(=O)c2cn(C)c(=O)n(C)c2=O)cc1,inactive,–
Cc1ccc(Cn2c(C)nc3c(c2=O)c2nc4ccccc4nc2n3Cc2ccco2)cc1,25.1 µM (active),–
Cc1nc2cnc(N3CCN(C)CC3)nc2n(C[C@H]2CCCO2)c1=O,31.6 µM (active),–
CCCC(C(=O)NCc1ccco1)N(C(=O)CNS(=O)(=O)c1ccccc1)C1CCCC1 (stereo unspecified),inactive,–
O=c1ccn(Cc2ccccc2Cl)cc1,inactive,–
COc1ccc(C(=O)N/N=C2/C(=O)c3c(C)cc(C)cc3CC2(C)C)cc1,–,12.3% [at 11.4 µM]
COc1ccc(N)c(C)c1,inactive,–
ON=C1/C(=N\O)CC2(C/C1=N/O)OCCO2,inactive,–
CCCc1nc2c3cnn(-c4cccc(Cl)c4)c3ncn2n1,inactive,–
CN1C(=O)c2ccc(NC(=O)C3CCCCC3)cc2C1=O,25.1 µM (active),–
O=C(CSc1nnc2ccccn12)c1ccccc1,inactive,–
O=C(Nc1ccccc1)Nc1ccccc1C(=O)NCc1ccco1,inactive,–
COC(=O)[C@@]1(Cc2ccc(OC)cc2)[C@H]2c3cc(C(=O)N4CCCC4)n(Cc4ccc(C(F)(F)F)nc4)c3C[C@H]2CN1C(=O)c1ccccc1,inactive,–
